From ChEMBL document CHEMBL3988442, “University of Dundee, Small-Polar-MMV Screening Library” (2021)
About 13,000 (27%) of roughly 48,000 compounds showed an effect of 50% or more. The list shows a part of the results.

tested on: Wolbachia pipientis; test: Anti-Wolbachia Cell-Based Screen; assay type: functional; set-up: scale not given: in the data most compounds retested in dose-response had high values; conditions: 5 µM

| SMILES | Percent Effect |
| --- | --- |
| CCC1CN(CC(=O)NC2(C#N)CCCC2)CCN1CCOC (configuration not stated) | 2.566% |
| CN(C)S(=O)(=O)N1CCN(c2nccc(C(F)(F)F)n2)CC1 | -20.82% |
| Cc1ccccc1C(=O)NC1CCN(Cc2ncc(C(C)(C)C)o2)CC1 | 19.24% |
| C/C(NC(=O)c1ccccn1)=C1\C(=O)C[C@@H]2[C@H]1C2(C)C | 103% |
| Cc1ccsc1CN(CCN(C)C)C(=O)C1=NNC(=O)CC1 | -65.43% |
| Cc1cc(F)ccc1OC1(C(=O)O)CCN(Cc2c[nH]cn2)CC1 | -1.435% |
| N#CCCN(CC1CCOC1)S(=O)(=O)c1cccc(Cl)c1 (configuration not stated) | -9.345% |
| Cc1c(C(=O)N2CCCC2c2cnn(C)c2)cnn1-c1ccccc1 (configuration not stated) | 112.8% |
| CC(=O)c1ccc(S(=O)(=O)N2CCCC2CN2CCCC2)cc1 (configuration not stated) | -61.12% |
| Cc1cc(C)n(Cc2ccc(-c3noc(C(=O)NCCCO)n3)cc2)n1 | 113.7% |
| Cc1nn(C)c(N(C)C)c1CNCC(O)COc1ccccc1.Cl (configuration not stated) | -3.331% |
| CO[C@H]1CN(C(=O)c2ccc(-c3ccccc3)[nH]2)CC[C@H]1N | 104.8% |
| O=C(Nc1nncs1)NC1CCOc2ccccc21 (configuration not stated) | 13.17% |
| CN1CCN(CCc2ncnn2-c2ccc3c(c2)OCO3)CC1 | -0.8313% |
| Cc1ccnc(NC(=O)c2ccc(C)o2)c1 | -0.4749% |
| O=C(c1ccc(O)cc1)N1CCN(C(=O)c2ccc3c(c2)COC3)CC1 | -5.572% |
| Cc1cc(-c2nn(C)c(Cl)c2CN2CCC3(CC2)[C@H](O)C[C@@H]3O)no1 | 0.9032% |
| Cc1nccn1C1(C(=O)O)CCN(Cc2ccc3occc3c2)CC1 | -3.386% |
| COCc1nnc(C(=O)N2CCCC(O)C2)o1 (configuration not stated) | 102.5% |
| Cc1cc(-c2ccc(=O)n(C3CCN(S(C)(=O)=O)CC3)n2)c(C)o1 | 123.5% |
| Clc1ccccc1CCn1ccnc1-c1cn(C2CCNCC2)nn1 | 101.1% |
| NC(=O)C(Nc1cccc(CO)c1)c1ccc(Br)cc1 (configuration not stated) | -1.327% |
| COCCC(=O)N1CCCC1c1csc(Nc2ncccn2)n1 (configuration not stated) | 107% |
| CC(C)n1c2ccccc2c2c1cc(C(=O)NC1CC1)n2C(=O)N(C)C | 111.7% |
| CNS(=O)(=O)c1cccc(C(C)NCc2ccc(F)cc2F)c1 (configuration not stated) | 0.5272% |
| c1ccc(COC[C@@H]2CC[C@H]3[C@H](CCN3c3ncccn3)O2)nc1 | -9.448% |

| SMILES | Percent Effect |
| --- | --- |
| CN(C)S(=O)(=O)N(C)C(c1cccnc1)c1ccc(F)c(F)c1 (configuration not stated) | 6.924% |
| CC(C)n1cnc2c1C(C(=O)N(C)C)N(Cc1ccccc1)CC2.O=C(O)C(F)(F)F (configuration not stated) | -8.577% |
| O=C1COc2ccc(S(=O)(=O)N3CCOCC3)c3c2N1CCC3 | 16.87% |
| CN(C)CCn1c2c(ccc1=O)CC(NC(=O)c1cnccn1)CC2.O=C(O)C(F)(F)F (configuration not stated) | 97.98% |
| CCN1CCC(NC(=O)CN2CCCCC2Cn2cccn2)CC1 (configuration not stated) | 8.022% |
| CCO[C@H]1COC[C@@H]1NC(=O)c1c[nH]nc1C1CCCCC1 | -0.7852% |
| CCc1ccc(CN2CCc3ncnc(-c4cccnc4)c3CC2)o1.O=C(O)C(F)(F)F.O=C(O)C(F)(F)F | 106.1% |
| Cc1cc(C)n(CNc2nonc2C(N)=O)n1 | 109.2% |
| Cc1ccc(CN2CCC3(CCCN(Cc4ccc(F)c(F)c4)C3)C2)o1 (configuration not stated) | -5.305% |
| Cc1ccc(CN2CCC3(CC2)C(=O)N(CC(C)C)CCN3C)o1.O=C(O)C(F)(F)F.O=C(O)C(F)(F)F | -29.49% |
| CCC(CC)(CNC(=O)OC(C)(C)C)NC(=O)C1CC1 | 0.8539% |
| CC(C)(NCC(=O)NCC(F)(F)F)c1ccc2c(c1)OCCO2 | 5.568% |
| COc1ccc(C2(C(=O)N3C[C@@H](C(=O)O)[C@H](C(C)C)C3)CC2)cc1 | 6.312% |
| CC(C)c1ccc(CN2CCC(CNS(=O)(=O)C3CC3)C2)cc1 (configuration not stated) | -21.58% |
| Cc1ccc(-c2ccnc(NC(C)c3n[nH]c(=O)[nH]3)n2)c(C)n1 (configuration not stated) | 6.558% |
| CS(=O)(=O)CCSCc1cccc2cccnc12 | -12.23% |
| O=C(NCC1CCOCC1)c1cc(-c2cccnc2)c2cnccc2n1 | 94.41% |
| COCCN1CCO[C@@H]2CN(C(=O)Cc3ccccc3)CC[C@@H]2C1.O=C(O)C(F)(F)F | 12.5% |
| O=C(NCc1cnc2n1CCN(c1ncc(F)cn1)CC2)C1CCC1 | 15.93% |
| CCn1nc2c(cc1=O)CN(CC(=O)Nc1cc(C)no1)CC2 | -6.307% |
| Cc1nn(CCO)cc1CN1CCCC1c1nc2c(C)cccc2[nH]1 (configuration not stated) | -6.904% |
| O=C(O)C1(n2ccc(-c3ccco3)n2)CCN(Cc2cccs2)CC1 | 77.42% |
| CC(=O)c1cc(C(=O)NC2(c3ccc(Br)cc3)CC2)n(C)c1 | -0.634% |
| CCOCCCC(=O)NCC(c1ccccc1)N1CCc2sccc2C1 (configuration not stated) | 0.7933% |
| Cc1cc(C)n(CC2CCCN2C(=O)c2c[nH]c3ncccc23)n1 (configuration not stated) | -7.335% |
| CC(O)CN1CCN(C(=O)c2ccnc(N(C)C)c2)CC1 (configuration not stated) | -11.32% |

| SMILES | Percent Effect |
| --- | --- |
| O=C(c1cc(-c2ccco2)nc2c(Cl)cccc12)N1CC[C@H]2CNC[C@H]21 | -4.812% |
| COc1ccnc(N2CCC(=O)N(CC3CC3)C(C(C)C)C2)n1 (configuration not stated) | -66.14% |
| Cc1nc(CCC(=O)NCC(N)=O)cc(C2CCNCC2)n1 | 128.9% |
| CS(=O)(=O)N1CCC2(CC1)NCCn1c(-c3ccccc3)cnc12.O=C(O)C(F)(F)F.O=C(O)C(F)(F)F | -8.058% |
| CC(NC(=O)NCc1ccc(Cl)cc1)c1ccccn1 (configuration not stated) | 9.197% |
| CN(C(=O)c1cccc(OCC(F)F)n1)c1ccc2c(c1)CCO2 | 3.505% |
| CC1CCN(S(=O)(=O)NCCCn2cncn2)CC1 | 4.517% |
| Cc1cc(CNC(=O)NCC(O)c2cccc(C(F)(F)F)c2)no1 (configuration not stated) | -1.276% |
| Cn1nnc(NCc2ccccc2OCc2ccc(Cl)cc2)n1 | 119% |
| CN(C)c1ncccc1NC(=O)COC1CCCC1 | 0.222% |
| CS(=O)(=O)NCC1OCCc2cn(CC3CC3)nc21 (configuration not stated) | -2.199% |
| CCc1nc(NC2CCN(CC(=O)NC3CC3)CC2)c2cnn(C)c2n1 | 85.47% |
| CCc1nc(N)nc(N2CCCC3(CCN(C)CC3)CC2)c1C | 62.58% |
| CCn1nc(C(C)C)cc1C(=O)N1CC(OCc2ccccc2F)C1 | -12.74% |
| CN(C)CCOc1ccc(CNC(=O)c2cccc3[nH]ncc23)cc1 | -2.455% |
| CCN(CC)C(CNCc1cc(F)cc(F)c1)c1ccco1 (configuration not stated) | 4.253% |
| O=C(c1cc(Cn2cnc3ccccc32)on1)N1CCOCC1 | -10.83% |
| CCNC(=O)CN1CCN(c2ccnc3c(F)ccc(F)c23)CC1 | 11.86% |
| Cc1cc(C)n(CC(=O)N2Cc3cnc(C(C)(C)C)nc3C2)n1 | -6.513% |
| CC(C(=O)Nc1cccc(C(F)(F)F)c1)N(C)CCN1CCOCC1 (configuration not stated) | -13.73% |
| CC(=O)N1CCC(N2CCOC[C@H]2c2nc(-c3cccnc3)c[nH]2)CC1 | 31.59% |
| Cc1nn(Cc2ccccc2)c(C)c1CNC1CCc2ncnn2C1 (configuration not stated) | 117.1% |
| CCN(CCC#N)Cn1ncc2cn(-c3ccccc3)nc2c1=O | 15.78% |
| CCNC(=O)N[C@H]1C[C@@H](Cc2cc(CN3CCCCC3)on2)C1(C)C | 1.239% |
| COc1ccc(COCC(O)CNC(=O)c2cc(C)cc(C)c2)cc1 (configuration not stated) | 13.74% |
| CN(C)CC(=O)N1CCC2(CC(=O)N(c3cccc(C#N)c3)C2)C1.O=C(O)C(F)(F)F (configuration not stated) | -15.58% |

| SMILES | Percent Effect |
| --- | --- |
| CCN(CC)C(=O)N1CCOCC1c1c(C)nn(C)c1C (configuration not stated) | 7.192% |
| Cn1cc(C(=O)N2CC[C@@]3(O)CCN(C(=O)C4CCC4)C[C@H]3C2)cn1 | -11.15% |
| Cc1[nH]c2c(F)cccc2c1CC(=O)NCCCNc1cccnc1 | 12% |
| CCN1CCC(N[C@@H]2CC[C@@H]2NC(=O)Cc2csc(C)n2)CC1 | 2.853% |
| CN1CCCC1c1nnc2n1CCN(S(=O)(=O)c1ccccc1Cl)CC2 (configuration not stated) | 104.7% |
| CN1CCC(c2cccc(CCC(=O)NCC(N)=O)n2)CC1 | 102.3% |
| COc1ccccc1CN1C(=O)O[C@@H]2CN(c3nc(C)cc(C)n3)C[C@@H]21 | -8.092% |
| O=C(CS(=O)(=O)Cc1ccc(F)cc1)NC1CCCCNC1=O (configuration not stated) | 104.6% |
| O=S(=O)(N1CCCC1)N1CC(c2ccnc(Nc3ccccn3)n2)C1 | 105.1% |
| Cc1nc(N2CCN(C(=O)c3cccnc3)CC2)cc(-n2cccc2)n1 | 13.16% |
| O=C(N[C@@H]1CN(CCc2ccc(F)cc2)C[C@H]1O)c1cscn1 | 115.2% |
| Cc1cc(C)n(CC(=O)N(C)Cc2csc(-c3cccs3)n2)c(=O)n1 | -2.174% |
| O=C(CCc1nc(Cl)n[nH]1)N1C[C@@H](CN2CCCCC2)[C@@H](CO)C1 | 12.3% |
| CCn1c(C2CCCN(Cc3ccc(OC)c(C)c3C)C2)nn(C)c1=O (configuration not stated) | 24.51% |
| CC(C)C(=O)Nc1cc(C(C)(C)C)nn1-c1ccccn1 | 3.907% |
| Cc1cc(OCC(O)c2nc3c([nH]2)CC(C)(C)CNC3=O)ccc1Cl (configuration not stated) | 90.28% |
| CCOC(=O)c1cccc(N2CCCC3(CCC(=O)N(C4CC4)C3)C2)n1 (configuration not stated) | 78.13% |
| Cc1c(NCCOCC(F)(F)F)cccc1C(=O)N1CCCC1 | 1.47% |
| CC1CN(CC(=O)NCc2cccs2)CCN1c1nccs1 (configuration not stated) | 105.4% |
| CCc1nc(CSc2nnc(N)n2C2CC2)no1 | 6.66% |
| CN(CCCc1cnn(C)c1)Cc1cc2n(n1)CCNC2 | 121.7% |
| CCc1nc(CC)n(CC(=O)NCc2cccc(C)c2)n1 | 86.53% |
| CCc1cnc(CN2CCCC(c3cc(C)[nH]n3)C2)o1 (configuration not stated) | -1.395% |
| N#CC1(NC(=O)COC(=O)Cn2cccn2)CCCC1 | 0.9044% |
